Assay results taken from PubChem BioAssay (NCI).
Several values for one entry are separate records, joined by “and”; a condition that tells them apart may be missing. Identical values can stand only once. The panel holds about 79,000 compounds, 15% with a hit somewhere; the sample as a whole holds those more often. Values without a mark were called inactive. Activity calls are given as the source filed them. Rule as the data show it: active = growth inhibition above about 70%; inactive = the rest.

What was measured:
[1] = NCI Yeast Anticancer Drug Screen. Data for the rad50 strain (AID 155);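 also: 0% = growth of vehicle-only cultures of the same strain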; conditions: S. cerevisiae rad50 strain growth inhibition, active compounds read high; at 50.0 µM unless noted
How it was run: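 Genetically altered yeast (DNA repair pathway); compound treatment; growth inhibition vs vehicle ctrl.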

[2] = NCI Yeast Anticancer Drug Screen. Data for the mec2-1 strain (AID 157); conditions: S. cerevisiae mec2-1 strain, active compounds read high; at 50.0 µM unless noted
How it was run: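 Vehicle-treated cultures served as reference for growth inhibition of compound-exposed mec2-1 yeast.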

[3] = NCI Yeast Anticancer Drug Screen. Data for the sgs1 mgt1 strain (AID 161);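 also: 0% = growth of cultures given vehicle only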; conditions: S. cerevisiae sgs1 mgt1 strain, active compounds read high; at 50.0 µM unless noted
How it was run: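 Genetically altered yeast, compound exposure, growth inhibition relative to vehicle.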

[4] = NCI Yeast Anticancer Drug Screen. Data for the cln2 rad14 strain (AID 165);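 also: 0% = growth equal to vehicle treated cultures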; conditions: S. cerevisiae cln2 rad14 strain, active compounds read high; at 50.0 µM unless noted
How it was run: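 Each compound was tested on cln2 rad14 yeast. Inhibition of growth was calculated against vehicle-exposed controls.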

[5] = NCI Yeast Anticancer Drug Screen. Data for the bub3 strain (AID 167); conditions: S. cerevisiae bub3 mutant strain, active compounds read high; at 50.0 µM unless noted
How it was run: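 Yeast carrying a defined mutation is treated with each compound, and growth is compared with that of vehicle-exposed cells to give inhibition.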

[6] = NCI Yeast Anticancer Drug Screen. Data for the mlh1 rad18 strain (AID 175); conditions: S. cerevisiae mlh1 rad18 strain growth inhibition, active compounds read high; at 50.0 µM unless noted
How it was run: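 Vehicle-treated cultures served as the reference for growth inhibition in a yeast strain carrying DNA damage repair alterations exposed to each compound.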

Row | Compound | growth inhibition [1] | growth inhibition [2] | growth inhibition [3] | growth inhibition [4] | growth inhibition [5] | growth inhibition [6]
1 | CCCCCCOc1ccccc1CO | 14.7% | 10.6% | -1.5% | 2% | -8.15% | 10.8%
2 | O=[N+]([O-])c1ccc(C[n+]2ccccc2)cc1 | -1.25% and 31.9% | 13.2% and -3.9% | -4.2% and -1.45% | -15.8% and 16.4% | -6.95% and -2.65% | -18.2% and 13.7%
3 | Cc1ccc2c(N=Nc3ccc(C(=N)N)cc3)ccc(O)c2n1 | 99.3% (active) | 99.4% (active) | 99.5% (active) | 98.2% (active) | 99.2% (active) | 99.2% (active)
4 | COc1ccc(/C(C)=N/N=C\c2cc(OC)c(OC)c(OC)c2)cc1 | 6.95% | 3.15% | -10.8% | 14.8% | 83.2% (active) | 8.2%
5 | CC(C)CCC[C@@H](C)C1CCC2[C@@H]3CCC4C[C@@H](CCC=C(c5cc(Cl)c(O)c(C(=O)O)c5)c5cc(Cl)c(O)c(C(=O)O)c5)CC[C@]4(C)C3CC[C@@]21C (stereo not given in full) | -26.4% | -21.9% | -14.7% | -41% | 8.5% | -45.9%
6 | O=CN1CCCCC1 | -43.1% and -15.2% | -26% and -2.6% | -3.05% and -5.15% | 3.15% and -27.7% | -18.9% and 0.45% | -8.8% and 0.65%
7 | O=C1c2ccccc2-c2c1c1ccccc1c(=O)n2-c1ccccc1 | -1.7% | -26.1% | 6% | -5.85% | -13.6% | -51.6%
8 | CCCC(=O)NC1CCCCC1 | -22.2% | 8.05% | -26.9% | 26.5% | -24.1% | -23.1%
9 | Clc1c(Cl)c(Cl)c(C[n+]2c(Cl)sc3ccccc32)c(Cl)c1Cl | 12.6% | 10.2% | 5.05% | -6.6% | 10.3% | 6.2%
10 | Cc1c2c(c(O)c3sccc13)C(C)(C)OC2=O | -3.75% | -1.8% | -9.6% | -59% | -26.4% | -3.1%
11 | Nc1nc(-c2ccco2)cc(-c2ccco2)n1 | -23.4% | -23.2% | -18.8% | 12.8% | -20.1% | -31.1%
12 | CCOC(=O)/C(SC#N)=C(/N)N1CCCC1 | -12.2% | -43.8% | -4% | 9.95% | 0.75% | -14.2%
13 | O=C(CCS(=O)(=O)CCC(=O)c1ccc2ccccc2c1)c1ccc2ccccc2c1 | -66.8% | -13.2% | -2.4% | -35.3% | 0.25% | -52.5%
14 | CCOC(=O)C(Sc1ccc(C)cc1)C(Sc1ccc(C)cc1)C(=O)OCC (stereo not given) | 0.6% | -6.6% | 11.2% | -17.3% | -0.3% | -0.75%
15 | COc1ccc(C(=O)/C=C/c2ccc(OCC#N)cc2)cc1OC | -39.5% | -61.4% | -38.5% | -30.2% | -33% | -54.1%
16 | CCOC(=O)CNC(=O)SCc1ccccc1 | -12.4% | -6.2% | -5.95% | -8.1% | -11.3% | 1.45%
17 | CCOC(=O)[C@H]1Nc2c(cccc2[N+](=O)[O-])C2c3ccccc3CC21 (stereo not given in full) | 48.5% | 1.55% | 8.6% | 25.3% | 9.5% | 13.6%
18 | CC(=O)[CH-]C(=O)c1ccccc1.CC(=O)[CH-]C(=O)c1ccccc1.CC1(C)OCC(C2OC3OC(C)(C)OC3C2[O-])O1.CC[O-].[Ti+4] (stereo not given) | 41.4% | 24.1% | 35.5% | 23% | 31.2% | 33.4%

Row | Compound | growth inhibition [1] | growth inhibition [2] | growth inhibition [3] | growth inhibition [4] | growth inhibition [5] | growth inhibition [6]
19 | COC1=CC2CC(C#N)C2(OC)C=C1 (stereo not given) | -10.8% | 5.75% | -4.7% | -18.2% | -17.4% | 1.8%
20 | COc1cc(Br)c(CC(NC=O)c2ccc(OC)c(OC)c2OC)cc1OC (stereo not given) | 0.4% | -0.1% | -6.95% | -7.8% | -1.5% | 23.9%
21 | CCOC(=O)NC(=O)c1cn(CCOCCOC(=O)NCCCCCCNC(=O)OCCOCCn2cc(C(=O)NC(=O)OCC)c(=O)[nH]c2=O)c(=O)[nH]c1=O | 5.05% | 24.2% | 25.6% | 20.1% | -6.9% | 29.6%
22 | CCCCCCCCCCCCCOc1ccc(S(=O)(=O)/N=C(\N)NC(N)=NCCCCCCCCCCCC)cc1 | 2.9% | 12.4% | -2.8% | -1.55% | -4.95% | 8.05%
23 | Clc1nc2n(c1/C=C/c1cccs1)CCS2 | 28.4% | 23.2% | 56.4% | 13.9% | 20.6% | 59.5%
24 | Cc1cc([N+](=O)[O-])ccc1NC(=O)n1nnc2cc(Cl)ccc21 | -5.55% | 0.35% | -5.85% | 1.1% | 21% | 6.9%
25 | ClCCN1CCOC1=Nc1ccc2c(c1)CCCC2 | -21.2% | -16.9% | 2.6% | 4.4% | -7.25% | -49.2%
26 | N#CCCOc1ccc(N)cc1 | 0.55% | -5.2% | 7.15% | 3.75% | 8.65% | 17.6%
27 | CCN(CC)CCOC(=O)c1ccc(NC(=O)OCCOCCOC(=O)Nc2ccc(C(=O)OCCN(CC)CC)cc2)cc1 | -1.8% | -4.3% | 9.25% | -1.1% | -3.1% | 14.7%
28 | CCC(NN)C(=O)O (stereo not given) | 5.45% | -14.1% | -33.6% | -26% | -9.5% | -5.35%
29 | CCCCCCCCN1CCOCCOCCN(CCCCCCCC)c2nc(Cl)nc(n2)NCCOCCOCCNc2nc(Cl)nc1n2 | 7.8% | -16.1% | -21.8% | -9.7% | -5% | 7.7%
30 | CCSC(SCC)C(NC(C)=O)C(O)C(O)C(O)CO (stereo not given) | 28.7% | 3.45% | 3.7% | 12.7% | 15.2% | 21.4%
31 | CC(Br)CCCBr (stereo not given) | -19.1% | -5.65% | -21.1% | -22.4% | -4.5% | -13.8%
32 | COc1ccc2nc(C(=O)c3ccccc3)c(C)cc2c1 | 8.4% | -28.5% | -10.7% | 1.8% | -10.9% | -13.2%
33 | Cn1cnc([N+](=O)[O-])c1Sc1ncc[nH]1 | 1.3% | 3.1% | -3.05% | 16.4% | 9.7% | 2.8%
34 | Cc1cccc(NC(=O)Nc2ccccc2F)n1 | -2.7% | 5.65% | -8.95% | -26.9% | -6.95% | -12.1%
35 | O=C(Nc1cc(Cl)c(Cl)cc1Cl)C(=O)C(C(=O)c1ccccc1)C1OC(=O)c2ccccc21 (stereo not given) | -18.6% | -34.8% | -25.1% | -0.5% | -10.2% | -10.3%
